The target of assay [1] is Transient receptor potential cation channel subfamily V member 1 (Homo sapiens) (UniProt Q8NER1). Kind of assay: HTS Assay for Compounds that Act as Enhancers of the Vanilloid Receptor 1 (AID 488979). Further: 0% is about no effect. Conditions: TRPV1-expressing cells, enhancer of channel activity; series mostly up to 41.7 µM. In outline: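 Calcium influx kinetics via Fluo-8 (480/520 nm) in TRPV1-expressing cells, 2000/well cultured overnight at 35.5C. Compound-alone read 3 min (agonist phase), followed by EC20 capsaicin challenge for 2 min (enhancer phase).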

The target in assay [2] is Thyrotropin receptor (Homo sapiens) (UniProt P16473). Kind of assay: qHTS Assay for Antagonists of the Thyroid Stimulating Hormone Receptor (AID 488980). Further: 0% is about no effect. Conditions: TSHR-expressing cells, cAMP antagonist read-out; series mostly up to 57.5 µM. In a few lines: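 Cells expressing human TSHR (HEK293) are dispensed in HBSS/HEPES containing 70 uM RO 20-1724, compound is added, then TSH at EC80 (4 nM final). Antibody in lysis buffer follows, 30 minutes at room temperature before HTRF detection.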

Assay [3] has as its target D(1A) dopamine receptor (Homo sapiens) (UniProt P21728). Kind of assay: HTS Assay for Allosteric Agonists of the Human D1 Dopamine Receptor: Primary Screen for Agonists (AID 488981). Further: potency means the concentration at half of the fitted maximal effect. On activation: 0% is about no effect. Conditions: Inducible HEK293 T-REx D1 cells, calcium-flux fluorescence, 180 s kinetic; series mostly up to 41.8 µM. In a few lines:
(§1)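 Calcium flux in an inducible, force-coupled HEK293 Trex D1 line (overnight at 30 C): agonist mode is the 180 s kinetic read after compound; potentiator mode is the following 180 s read after dopamine at EC20.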

Assay [4] shares this target. Description: HTS Assay for Allosteric Agonists of the Human D1 Dopamine Receptor: Primary Screen for Potentiators (AID 488982). Further: 0% is about no effect. Conditions: HEK293 T-REx D1 inducible cells, calcium flux, kinetic fluorescence; series mostly up to 8.37 µM. In outline: as §1
Assay [5] can be described thus: Validation screen for small molecules that induce genotoxicity in human embryonic kidney (HEK293T) cells expressing luciferase-tagged ELG1 (AID 493106). Further: 0% is about no effect. The note with it: luminescence; series mostly up to 46.1 µM. In a few lines: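 HEK293T cells expressing luciferase-tagged ELG1, 2,000 cells/well, exposed to compound 16 hr at 37 °C, 5% CO2. Luciferase read after ONE-Glo, 30 min at room temperature; increased signal indicates genetic stress.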

For assay [6], the target named is ATPase family AAA domain-containing protein 5 (Homo sapiens) (UniProt Q96QE3). Kind of assay: Validation screen for small molecules that inhibit ELG1-dependent DNA repair in human embryonic kidney (HEK293T) cells expressing luciferase-tagged ELG1 (AID 493107).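 Further: cells co-treated with the DNA-damaging agent 5-fluorouridine alongside compound; on the % scale 0 is the no-effect control and ±100 the full control effect; inhibitors lower the ELG1-luciferase luminescence signal; nearly all actives have a fitted effect of over 70% in size.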 Conditions: HEK293T ELG1-luciferase level, luminescence, 5-fluorouridine co-treatment, 16 h; series mostly up to 46.1 µM. In outline: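 HEK293T cells expressing luciferase-tagged ELG1, 2,000 per well, treated with 5-fluorouridine plus compound for 16 h at 37 C. ONE-Glo luminescence after 30 min at room temperature reports ELG1 reporter level.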

Assay [7] has as its target Thyrotropin-releasing hormone receptor (Homo sapiens) (UniProt P34981). Kind of assay: qHTS for Small Molecule Agonists and Allosteric Enhancers of Human TRH Receptor: Validation Screen for Agonists (AID 493127;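 active means calcium activation more than 3 SD above the typical response in the agonist read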; further: 0% is about no effect). The note with it: TRH receptor agonist cell assay; at 2 µM; stronger effect = higher value. In outline:
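TRHR cells loaded with fluo-8 calcium dye; FDSS kinetic fluorescence (Ex 480/Em 530) read at 1 s/cycle after 23 nL compound addition. Agonist-mode calcium response recorded before the 10 nM TRH (EC20) addition.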

The nature of assay [8]: Nrf2 qHTS screen for inhibitors: Validation (AID 493153; active means well fitted inhibition curve with a large enough effect in the main read-out, with a control signal flat, not every such curve was filed as active). Conditions: A549 ARE-Fluc reporter, 18-24 h; viability change: measured here: cytotoxicity max response; luciferase luminescence, at 46.1 µM (top of the series). In a few lines:
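A549 cells carrying ARE-firefly luciferase reporter, 5000 cells/well in 5% FBS OPTI-MEM, treated with compound over a concentration series for 18-24 h at 37 C. Luciferase luminescence gave Nrf2 activity; CellTiter-Fluor fluorescence gave viability.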

A short description of assay [9]: qHTS for Inhibitors of Cell Surface uPA Generation: Validation Assay (AID 493164). Further: 0% is about no effect. The note with it: mouse cells, plasminogen activation; series mostly up to 38.3 µM. In a few lines: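 RAW 264.7 cells (4000/well) were plated overnight, then exposed for 18 h at 37 C, 5% CO2 to compounds in a 7-point 1:5 titration (2.45 nM–38.3 uM final). Intracellular ATP was read by ATP-Lite luminescence.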

Assay [10] deals with Galactokinase (Homo sapiens) (UniProt P51570). Kind of assay: qHTS Validation Assay for Inhibitors of Human Galactokinase (GALK) (AID 493189). Further: 0% is about no effect. The note with it: purified human GALK enzyme activity, qHTS 7-point titration; series mostly up to 57.5 µM. In outline: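 Compounds were pin-transferred into ATP buffer, then GALK-galactose mix was added (final 5 nM enzyme, 100 uM galactose, 35 uM ATP). After 1 h at room temperature, remaining ATP was measured luminescently.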

The nature of assay [11]: Validation screen for small molecules that induce DNA re-replication in SW480 colon adenocarcinoma cells (AID 504364). Further: 0% is about no effect. The note with it: DNA re-replication phenotype (high-content imaging); series mostly up to 46.1 µM. In outline:
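SW480 cells (250/well) exposed 48 h at 37 C, 5% CO2, then Hoechst-stained 40 min. Nuclear DNA content imaged by fluorescence scanning (405 nm excitation, 500-530 nm emission); re-replication scored as increased nuclei with elevated intensity.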

Assay [12] addresses Peptidyl-prolyl cis-trans isomerase NIMA-interacting 1 (Homo sapiens) (UniProt Q13526). Kind of assay: qHTS Validation Assay to Find Inhibitors of Pin1 (AID 504536; active means well fitted inhibition curve with a large enough effect in the polarisation, with a control signal flat, not every such curve was filed as active; the % refers to the polarisation;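 further: 0% = full Pin1 enzyme wells and -100% = no-enzyme wells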). The note with it: Pin1 fluorescence polarization peptide binding assay; series mostly up to 57.5 µM. In outline: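 Fluorescence polarization competition: compounds (titration) displace HiFluor-488-labeled Pin1-1b peptide from Pin1 (0.3 uM final) in pH 7.5 HEPES buffer with DTT, 10 min at room temperature; %Activity normalized to no-enzyme wells, curves fitted.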

Assay [13] deals with Phosphoglycerate kinase, glycosomal (Trypanosoma brucei brucei) (UniProt P07378). Kind of assay: qHTS Validation Assay to Find Inhibitors of Phosphoglycerate Kinase (AID 504547).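 Further: control wells lack PGK and mark full inhibition.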 The note with it: enzymatic PGK inhibition, coupled luminescence read-out; series mostly up to 57.5 µM. In outline: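 Inhibition of the enzyme is judged by a Kinase-Glo Plus luminescent signal following a one-hour incubation at room temperature. Because 1,3-BPG is unstable, it is made in situ by GAPDH at 100nM final; no-PGK wells define the baseline.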

The target of assay [14] is phosphoglycerate mutase (Leishmania major) (UniProt Q4Q090). Description: qHTS Validation Assay to Find Inhibitors of Phosphoglycerate Mutase (AID 504548).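 Further: end-point luminescence from Kinase-GloPlus after the PGAM reaction; on the % scale 0 is the no-effect control and ±100 the full control effect.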 Conditions: biochemical enzyme activity; series mostly up to 57.5 µM. In a few lines:
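L. major PGAM (1.25nM final) was added to substrate buffer and pinned compound, incubated 45 minutes at room temperature, then Kinase-GloPlus added; luminescence read after 10 minutes. Buffer: 100 mM TEA pH 7.6, 5 mM MgCl2, 0.01% Tween-20.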

The target in assay [15] is Ubiquitin carboxyl-terminal hydrolase 1 (Homo sapiens) (UniProt O94782). Description: Inhibitors of USP1/UAF1: Pilot qHTS (AID 504865).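 Further: rhodamine fluorescence freed from ubiquitin-rhodamine substrate followed over time; top concentration of the series differs between compounds; on the % scale 0 is the no-effect control and ±100 the full control effect; nearly all actives have a fitted effect of over 35% in size.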 The note with it: purified USP1/UAF1, Ub-rhodamine cleavage fluorescence; series mostly up to 114 µM. In outline: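 Kinetic fluorescence assay: 1nM USP1/UAF1, 15 min compound preincubation, then 150nM Ub-Rho; 480/540 nm.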
Assay [16] can be described thus: qHTS for Inhibitors of ATXN expression: Validation of Cytotoxic Assay (AID 588349). Further: on the % scale 0 is the no-effect control and ±100 the full control effect. Conditions: cytotoxicity counter-screen for ATXN expression inhibitors, cell viability; series mostly up to 57.1 µM. In a few lines:
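HEK293 cells treated with titrated compound for 72 hr at 37 degrees C; viability read as intracellular ATP by CellTiter Glo luminescence.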

Assay [17] deals with D(1A) dopamine receptor (Homo sapiens) (UniProt P21728). Kind of assay: HTS Assay for Allosteric Agonists of the Human D1 Dopamine Receptor: Primary Screen for Antagonists (AID 488983).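 Further: calcium flux response to an EC80 dopamine challenge measured with no-wash dye; nearly all actives have a fitted effect of over 65% in size.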 Further: potency means the concentration at half of the fitted maximal effect. Conditions: D1 receptor cell assay, antagonist mode, qHTS titration; series mostly up to 41.8 µM. In a few lines: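 Tetracycline-induced HEK293 T-REx D1 line, force-coupled to calcium flux, read with no-wash calcium dye. Compound added after 10 s baseline, read 180 s for agonism, then EC80 dopamine added and read a further 180 s.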

The nature of assay [18]: Inducers of the Endoplasmic Reticulum Stress Response (ERSR) in human glioma: Validation (AID 504836). Further: 0% is about no effect. The note with it: human glioma cells, ER stress response reporter; series mostly up to 38.3 µM. In a few lines:
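ERSR induction read as luciferase luminescence (Bright-Glo, 10 min at room temperature) in stably transfected human U87-MG glioma cells exposed to compounds for 16 h, using GRP78 as sensor.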

Assay [19] deals with ATP-dependent 6-phosphofructokinase (Trypanosoma brucei brucei) (UniProt O15648). Kind of assay: qHTS Assay to Find Inhibitors of T. brucei phosphofructokinase: hit validation (AID 492961).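 Further: luminescence reports ADP formed as PFK phosphorylates fructose-6-phosphate with ATP; on the % scale 0 is the no-effect control and ±100 the full control effect.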 The note with it: T. brucei PFK, ADP-Glo luminescence; series mostly up to 51.4 µM. In outline: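 Measures ADP output of PFK (1.25 nM) at 0.1 mM ATP, 0.5 mM F6P, pH 8.0 TEA buffer with 5 mM MgCl2. No-enzyme wells define full inhibition; uninhibited enzyme wells define zero.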

The structures appear in SMILES notation. Records with an inconclusive call do not appear. Active and inactive are the calls of the source. Unless noted, the call rests on the fitted dose curve; in most records, active means well fitted curve in the direction sought with a large enough effect; inconclusive means small, poorly fitted or top-dose-only effect, or another doubt; inactive means no such curve, though single readings can be large; an effect the other way counts as inactive or inconclusive.

Peptidyl-prolyl cis-trans isomerase NIMA-interacting 1 (Homo sapiens), sequence (Q13526 whole entry, looked up): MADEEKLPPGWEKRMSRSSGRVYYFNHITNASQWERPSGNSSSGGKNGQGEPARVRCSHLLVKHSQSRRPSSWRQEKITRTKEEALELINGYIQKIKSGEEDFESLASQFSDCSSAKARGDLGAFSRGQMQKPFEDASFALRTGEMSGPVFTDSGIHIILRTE
Phosphoglycerate kinase, glycosomal (Trypanosoma brucei brucei), sequence (P07378 whole entry, looked up): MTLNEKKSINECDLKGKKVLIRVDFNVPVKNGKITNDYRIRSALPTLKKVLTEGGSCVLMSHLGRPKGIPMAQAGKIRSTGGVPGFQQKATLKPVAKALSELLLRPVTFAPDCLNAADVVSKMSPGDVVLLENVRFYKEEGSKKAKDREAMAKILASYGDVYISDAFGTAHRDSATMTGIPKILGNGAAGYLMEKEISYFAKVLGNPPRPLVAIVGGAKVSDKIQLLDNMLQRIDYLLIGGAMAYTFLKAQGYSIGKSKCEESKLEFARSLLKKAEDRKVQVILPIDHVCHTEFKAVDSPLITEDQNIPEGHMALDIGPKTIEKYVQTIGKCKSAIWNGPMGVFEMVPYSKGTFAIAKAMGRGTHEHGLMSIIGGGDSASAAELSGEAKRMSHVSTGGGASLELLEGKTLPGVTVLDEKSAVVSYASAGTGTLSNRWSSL
Ubiquitin carboxyl-terminal hydrolase 1 (Homo sapiens), sequence (O94782 whole entry, looked up): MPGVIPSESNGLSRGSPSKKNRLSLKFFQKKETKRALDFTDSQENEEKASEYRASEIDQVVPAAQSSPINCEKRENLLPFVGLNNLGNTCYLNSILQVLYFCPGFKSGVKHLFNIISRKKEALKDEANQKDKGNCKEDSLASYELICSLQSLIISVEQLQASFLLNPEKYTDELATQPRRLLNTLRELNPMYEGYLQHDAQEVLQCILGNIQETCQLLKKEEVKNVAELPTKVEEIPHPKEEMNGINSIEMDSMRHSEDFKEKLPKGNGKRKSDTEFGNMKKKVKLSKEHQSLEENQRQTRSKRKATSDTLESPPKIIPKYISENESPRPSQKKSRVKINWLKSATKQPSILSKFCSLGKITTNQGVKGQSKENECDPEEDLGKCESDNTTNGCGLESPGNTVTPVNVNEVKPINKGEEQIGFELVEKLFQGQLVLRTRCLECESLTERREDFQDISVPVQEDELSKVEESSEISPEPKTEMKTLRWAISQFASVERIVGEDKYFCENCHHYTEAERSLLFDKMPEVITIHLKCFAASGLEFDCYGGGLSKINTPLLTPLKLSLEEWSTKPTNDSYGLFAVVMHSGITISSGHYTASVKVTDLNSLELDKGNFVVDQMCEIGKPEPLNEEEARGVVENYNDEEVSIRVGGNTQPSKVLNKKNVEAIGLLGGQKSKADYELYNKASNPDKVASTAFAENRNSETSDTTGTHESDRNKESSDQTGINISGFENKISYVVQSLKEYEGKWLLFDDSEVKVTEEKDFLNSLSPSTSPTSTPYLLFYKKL
Thyrotropin-releasing hormone receptor (Homo sapiens), sequence (P34981 whole entry, looked up): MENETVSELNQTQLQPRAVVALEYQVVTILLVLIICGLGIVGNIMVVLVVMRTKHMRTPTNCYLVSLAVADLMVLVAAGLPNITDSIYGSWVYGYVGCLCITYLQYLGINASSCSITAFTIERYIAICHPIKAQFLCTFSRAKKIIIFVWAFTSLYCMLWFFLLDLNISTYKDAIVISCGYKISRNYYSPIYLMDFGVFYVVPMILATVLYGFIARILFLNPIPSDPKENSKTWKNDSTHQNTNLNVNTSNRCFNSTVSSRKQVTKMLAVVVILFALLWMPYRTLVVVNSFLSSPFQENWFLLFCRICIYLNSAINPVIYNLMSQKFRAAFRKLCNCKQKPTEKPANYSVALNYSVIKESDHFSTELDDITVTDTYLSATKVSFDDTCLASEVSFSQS
Transient receptor potential cation channel subfamily V member 1 (Homo sapiens), sequence (Q8NER1 whole entry, looked up): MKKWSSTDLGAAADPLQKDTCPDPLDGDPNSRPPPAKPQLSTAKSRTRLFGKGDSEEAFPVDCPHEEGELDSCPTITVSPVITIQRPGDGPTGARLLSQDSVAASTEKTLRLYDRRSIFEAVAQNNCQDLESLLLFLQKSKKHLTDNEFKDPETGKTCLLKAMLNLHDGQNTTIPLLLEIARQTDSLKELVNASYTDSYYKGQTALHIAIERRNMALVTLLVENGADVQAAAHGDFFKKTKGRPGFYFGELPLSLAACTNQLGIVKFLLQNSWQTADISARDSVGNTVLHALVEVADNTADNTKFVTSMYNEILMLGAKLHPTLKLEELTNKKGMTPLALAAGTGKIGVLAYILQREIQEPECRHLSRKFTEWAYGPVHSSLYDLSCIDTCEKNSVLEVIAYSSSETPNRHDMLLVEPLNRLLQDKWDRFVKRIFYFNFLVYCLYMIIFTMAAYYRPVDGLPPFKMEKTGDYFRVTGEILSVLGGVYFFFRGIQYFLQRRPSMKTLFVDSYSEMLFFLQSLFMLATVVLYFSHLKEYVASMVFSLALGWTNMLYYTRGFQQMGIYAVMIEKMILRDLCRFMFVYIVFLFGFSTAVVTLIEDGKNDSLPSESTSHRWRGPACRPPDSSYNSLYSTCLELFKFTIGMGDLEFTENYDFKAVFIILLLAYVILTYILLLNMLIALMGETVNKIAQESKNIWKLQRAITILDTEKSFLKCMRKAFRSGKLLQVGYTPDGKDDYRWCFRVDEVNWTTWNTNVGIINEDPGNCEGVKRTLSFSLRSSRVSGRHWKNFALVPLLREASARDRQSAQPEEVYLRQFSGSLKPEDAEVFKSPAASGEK
ATPase family AAA domain-containing protein 5 (Homo sapiens), sequence (Q96QE3 whole entry, looked up, the tested form may be a part): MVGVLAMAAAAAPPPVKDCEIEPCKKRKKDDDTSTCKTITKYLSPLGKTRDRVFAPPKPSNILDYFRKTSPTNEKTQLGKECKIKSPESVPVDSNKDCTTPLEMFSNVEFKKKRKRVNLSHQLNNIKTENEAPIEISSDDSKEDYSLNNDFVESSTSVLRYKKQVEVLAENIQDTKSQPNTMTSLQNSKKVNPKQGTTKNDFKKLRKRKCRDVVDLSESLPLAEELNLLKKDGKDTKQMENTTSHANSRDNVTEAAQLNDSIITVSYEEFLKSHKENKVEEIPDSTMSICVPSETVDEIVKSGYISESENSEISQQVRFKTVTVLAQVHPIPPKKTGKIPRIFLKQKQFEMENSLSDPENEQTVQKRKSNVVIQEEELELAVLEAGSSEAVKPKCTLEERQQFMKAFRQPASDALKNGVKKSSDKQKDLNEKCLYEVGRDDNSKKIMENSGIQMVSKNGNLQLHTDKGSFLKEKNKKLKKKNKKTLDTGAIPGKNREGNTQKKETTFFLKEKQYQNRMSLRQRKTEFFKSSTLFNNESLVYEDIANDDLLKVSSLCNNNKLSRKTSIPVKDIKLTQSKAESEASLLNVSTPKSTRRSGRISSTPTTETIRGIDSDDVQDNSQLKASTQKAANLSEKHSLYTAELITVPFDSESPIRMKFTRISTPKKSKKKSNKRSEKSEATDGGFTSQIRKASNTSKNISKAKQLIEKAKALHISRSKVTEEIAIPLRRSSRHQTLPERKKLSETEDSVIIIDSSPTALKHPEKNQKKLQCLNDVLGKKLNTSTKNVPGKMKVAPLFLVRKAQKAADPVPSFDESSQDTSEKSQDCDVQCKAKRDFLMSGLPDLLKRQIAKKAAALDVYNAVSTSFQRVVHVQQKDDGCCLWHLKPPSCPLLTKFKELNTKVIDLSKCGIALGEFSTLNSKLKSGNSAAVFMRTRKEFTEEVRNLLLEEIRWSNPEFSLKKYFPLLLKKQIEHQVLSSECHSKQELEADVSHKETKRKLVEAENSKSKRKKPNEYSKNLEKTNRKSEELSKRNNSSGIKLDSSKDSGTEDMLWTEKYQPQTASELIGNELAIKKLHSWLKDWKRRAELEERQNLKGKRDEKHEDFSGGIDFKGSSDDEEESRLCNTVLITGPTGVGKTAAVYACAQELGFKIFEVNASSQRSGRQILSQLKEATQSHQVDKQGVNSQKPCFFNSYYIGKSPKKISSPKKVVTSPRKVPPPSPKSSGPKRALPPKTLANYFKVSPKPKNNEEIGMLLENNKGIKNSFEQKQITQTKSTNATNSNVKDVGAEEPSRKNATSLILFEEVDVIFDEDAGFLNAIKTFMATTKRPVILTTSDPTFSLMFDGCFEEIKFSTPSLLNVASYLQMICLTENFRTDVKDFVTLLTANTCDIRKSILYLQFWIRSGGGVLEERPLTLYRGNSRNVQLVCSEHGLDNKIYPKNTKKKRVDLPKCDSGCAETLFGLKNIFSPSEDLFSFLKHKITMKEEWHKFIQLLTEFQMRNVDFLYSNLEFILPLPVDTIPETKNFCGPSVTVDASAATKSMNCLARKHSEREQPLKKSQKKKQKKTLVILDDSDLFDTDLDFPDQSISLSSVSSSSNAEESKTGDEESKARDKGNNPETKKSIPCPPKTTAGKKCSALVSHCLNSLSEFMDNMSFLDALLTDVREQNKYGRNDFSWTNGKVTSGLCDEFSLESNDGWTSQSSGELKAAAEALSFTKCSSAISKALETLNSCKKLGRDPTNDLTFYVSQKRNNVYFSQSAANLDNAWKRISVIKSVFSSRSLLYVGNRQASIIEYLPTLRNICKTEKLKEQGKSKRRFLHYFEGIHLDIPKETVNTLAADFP
phosphoglycerate mutase (Leishmania major), sequence (Q4Q090 1-553): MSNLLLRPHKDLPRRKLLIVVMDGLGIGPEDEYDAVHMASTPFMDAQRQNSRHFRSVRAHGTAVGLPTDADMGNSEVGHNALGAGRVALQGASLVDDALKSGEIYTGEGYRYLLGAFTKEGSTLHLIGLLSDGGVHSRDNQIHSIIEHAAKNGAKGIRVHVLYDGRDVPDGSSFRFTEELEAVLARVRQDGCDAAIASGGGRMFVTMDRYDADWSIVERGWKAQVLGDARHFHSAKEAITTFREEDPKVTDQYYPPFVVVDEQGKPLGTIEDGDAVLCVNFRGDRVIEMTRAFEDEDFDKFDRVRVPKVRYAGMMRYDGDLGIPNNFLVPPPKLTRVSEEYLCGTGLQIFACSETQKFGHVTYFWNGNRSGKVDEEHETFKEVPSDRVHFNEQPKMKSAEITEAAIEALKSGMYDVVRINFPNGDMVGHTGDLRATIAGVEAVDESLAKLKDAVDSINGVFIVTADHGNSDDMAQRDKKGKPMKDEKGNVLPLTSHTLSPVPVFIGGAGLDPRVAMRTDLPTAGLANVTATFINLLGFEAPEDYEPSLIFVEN

`CCCN(CCC)C1CCc2ccc(O)cc2C1` (stereo not drawn): the outcome in assay [1], in assay [2], in assay [4], in assay [5], in assay [8] and in [9] was inactive. In addition, the molecule was classed as inactive in assay [10], in assay [11], in assay [12], in assay [13], in [14] and in [16]. The Potency result in assay [3], in assay [6] and in assay [15] was “inactive” each time. Also, the activation in [7] is -5.19% (inactive). Also, the viability change in [8] was -3.98%.
Turning to `NCc1cc(=O)[nH]o1`, the result in assay [1], in [2], in assay [5], in assay [8], in [9] and in assay [10] was inactive. Moreover, the molecule was called inactive in [11], in [12], in [13], in assay [14] and in assay [16]. Also, the Potency entry in assay [3], in [17], in assay [6], in assay [18] and in assay [15] was “inactive” throughout. Also, the activation in assay [7] was -4.19% (inactive). For the same molecule, the viability change in assay [8] stood at 4.87%.
On to `O=C1CCCN1CC#CCN1CCCC1`, for which the result in assay [1], in [2], in [5], in [8], in [9] and in assay [10] was inactive. In addition, the molecule was called inactive in assay [11], in [12], in [13], in assay [14] and in assay [16]. Besides, the Potency result in [3], in [17], in assay [6], in [18] and in [15] was “inactive” throughout. For the same molecule, in assay [7], the activation was 3.06% (inactive). In addition, in assay [8], the viability change turned out to be 3.92%.
Consider `CNCCc1ccc(O)c(O)c1`, for which the result in assay [1], in [2], in assay [5], in [8], in assay [9] and in assay [10] was inactive. In [12], the call was inactive. Moreover, the Potency was 282 nM (active) in [3] and 251 nM (active) in [17]. Moreover, the Potency entry in [6] and in assay [15] was “inactive” each time. Moreover, in [7], the activation is -0.25% (inactive). In addition, in [8], the viability change is 0.688%.
Consider `O=C(O)CC[N+](=O)[O-]`, for which the outcome in assay [1], in assay [5], in [9], in assay [10], in [11] and in assay [12] was inactive. Also, the result in assay [13], in [14] and in assay [16] was inactive. Further, the Potency result in assay [3], in assay [17], in assay [6], in assay [18] and in assay [15] was “inactive” in each case.
Turning to `O=C(O)COc1ccccc1`, the Potency entry in assay [19] and in assay [15] was “inactive” throughout.
With `c1ccc(C2(c3ccccc3)CC2C2=NCCN2)cc1` (stereo not drawn), the Potency result in [3], in assay [17], in assay [19], in assay [6] and in assay [15] was “inactive” throughout. The molecule was classed as inactive in [5], in assay [8], in assay [9], in [12], in [13] and in assay [14]. Besides, in assay [16], the outcome was inactive. In [8], the viability change was -1.31%.
Turning to `COC(C)(C)CCCC(C)C/C=C/C(C)=C/C(=O)OC(C)C` (stereo not drawn), in assay [19], the Potency entry was “inactive”.
Turning to `Cc1c(C(=O)c2cccc3ccccc23)c2cccc3c2n1[C@H](CN1CCOCC1)CO3`, the outcome in assay [1], in assay [2], in assay [5], in assay [10], in [11] and in [13] was inactive. Besides, the molecule was called inactive in [14]. Moreover, the Potency result in assay [3] and in assay [17] was “inactive” throughout. Moreover, the activation in [7] was -3.25% (inactive).
Regarding `CN1C2CCC1CC(OC(=O)c1cc(Cl)cc(Cl)c1)C2` (stereo not drawn), the outcome in [1], in assay [2], in assay [4], in assay [5], in assay [8] and in assay [9] was inactive. Besides, the molecule was classed as inactive in assay [10], in assay [11], in [12], in assay [13], in assay [14] and in assay [16]. The Potency entry in assay [17], in assay [6] and in [15] was “inactive” throughout. Further, the activation in assay [7] is 3.5% (inactive). In addition, the viability change in [8] was 1.01%.
